From PubChem BioAssay (NCATS)

These compounds were tested against Nicotinamide N-methyltransferase (Homo sapiens) (UniProt P40261) (assay: Confirmatory Screen for Target Class Profiling of Small Molecule Inhibitors of Methyltransferases (AID 1745852)). Conditions: MTase-Glo luminescence, SAH detection, recombinant enzyme; measured here: NNMT max response; stronger effect = lower value.
Chain of Nicotinamide N-methyltransferase (Homo sapiens) (P40261 whole entry, looked up): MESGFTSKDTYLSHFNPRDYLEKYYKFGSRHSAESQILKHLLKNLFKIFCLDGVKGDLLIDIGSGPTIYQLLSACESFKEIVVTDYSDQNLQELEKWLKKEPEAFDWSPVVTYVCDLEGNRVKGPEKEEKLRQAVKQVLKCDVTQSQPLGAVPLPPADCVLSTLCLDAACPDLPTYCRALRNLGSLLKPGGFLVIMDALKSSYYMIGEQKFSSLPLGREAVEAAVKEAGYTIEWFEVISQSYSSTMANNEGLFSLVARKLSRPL
Compound `COc1ccc(N2C(=O)c3ccc(-c4ccco4)n3CC2(C)C(=O)NCc2ccccc2)cc1OC` (stereo not given) has an activity of -17.5%. Compound `O=C(NCCc1ccccc1)c1ccc(CN2C(=O)CCn3nc(-c4ccccc4)cc32)cc1` has an activity of -28.8%. With `c1ccc(Cn2cc(CN3CCN(c4ccncc4)CC3)c(-c3cc4ccccc4o3)n2)cc1` the activity was 1.15%. `Cc1nc(NC(=O)C2CC(=O)N(c3n[nH]c4cc(Br)ccc34)C2)sc1C` (stereo not given) gave an activity of -94.1%. Work on `Cc1ccc(NS(=O)(=O)c2ccc3[nH]c(=O)[nH]c3c2)cc1F` yielded an activity of -16.3%. Compound `CN1CCN(C)c2cnc(-c3cnn(Cc4ccccc4)c3)cc2C1` has an activity of 6.62%. Compound `CCCC1c2cccn2CCN1C(=O)NC1(CC(=O)OCC)CCCCC1` (stereo not given) has an activity of -5.96%. Work on `O=C(c1ccc(C2CCCNC2)cc1)N1CCN(c2ccncc2)CC1` (stereo not given) yielded an activity of -3.55%. With `Cc1cnc(C2CCC2)n1C1CCN(C(=O)CCC2CCCC2)CC1` the activity was -13.3%. With `COc1ccc(OC)c(NC(=O)c2sc(=S)n3c2[nH]c(=O)c2ccc(Cl)cc23)c1` the activity was -72.9%. In the case of `Cc1noc2c(N3CCOCC3)cc(-c3cccs3)nc12`, the activity is reported as -22.1%. In the case of `COc1cccc(-c2cccc(C(=O)N3C[C@H](CO)C[C@H](CN(C)C)C3)c2)c1`, the activity is reported as 0.542%. Compound `CCCC1c2cccn2CCN1C(=O)Nc1ccc(Br)cc1` (stereo not given) has an activity of -18.3%. Compound `O=C(Nc1ccc2ncnc(N3CCCCC3)c2c1)c1cc(F)ccc1F` has an activity of -79.2%. With `CC(C)CCNC(=O)c1ccc2c(=O)[nH]c3c(C(=O)NC(C)C)sc(=S)n3c2c1` the activity was -37.9%. In the case of `COc1ccc2[nH]c(CNc3cc(C4CC(N)C4)nc(C)n3)cc2c1` (stereo not given), the activity is reported as -9.73%. For `CCC1CCCCN1CCCNC(=O)Cn1ccc2cc(S(=O)(=O)N3CCCCC3)ccc21` (stereo not given), the activity was -2.34%. In the case of `Cc1ccc(NC(=O)N2CCc3c(c4ccccc4n3CC3CC3)C2)cc1`, the activity is reported as 5.96%. `O=C(CCCc1nnc2n3nc(-c4ccccc4)nc3c3ccccc3n12)NCCN1CCCC1` was tested, and the activity was -3.84%. For `COc1ccc(-c2[nH]ncc2CN2CC[C@H]3CC[C@@H](C2)N3)cc1`, the activity was 10.4%. In the case of `O=C1COc2ccc(-c3cccc(O)c3)nc2CN1Cc1ccc(C(F)(F)F)cc1`, the activity is reported as -22.9%. Compound `CCNc1nccc(N2CCC(CC(=O)N3CCN(c4ccccc4F)CC3)CC2)n1` has an activity of 2.88%. `COc1cccc(NC(=O)Cn2c(=O)oc3cc(S(=O)(=O)N4CCCC4)ccc32)c1` gave an activity of 4.37%. For `Cc1c(O)cc(O)c2c(=O)c(O)c(-c3ccc(O)c(O)c3)oc12`, the activity was -19.4%. `Cc1oc(C(=O)O)cc1COc1ccc2c(-c3ccccc3)cc(=O)oc2c1C` was tested, and the activity was -43.8%. Work on `CC(C)Cn1c(=O)c2ccccc2n2c(=O)n(CC(=O)c3cccc(Cl)c3)nc12` yielded an activity of -38.9%. With `COc1ccc(-c2cc3nc4c(c(=O)n3[nH]2)CN(C(=O)CN(C)S(=O)(=O)c2cnc[nH]2)CC4)cc1` the activity was -27.5%. Compound `COc1cccc(N2C(=O)c3cc4occc4n3CC2(C)C(=O)NC2CCCCCC2)c1` (stereo not given) has an activity of -10.8%. `CN(CCc1nc2ccc(Cl)cc2[nH]1)c1cc(C2CC(O)C2)nc(N)n1` (stereo not given) gave an activity of -2.79%. With `COc1ccc(CCNC(=O)c2ccc3c(=O)nc4c(-c5ccccc5)n[nH]n4c3c2)cc1OC` the activity was -10.5%. For `CCCCN1C(=O)c2cc(C(=O)NCCc3ccccc3Cl)nn2CC1(C)C(=O)NC1CCCC1` (stereo not given), the activity was -0.43%. `Cc1nc2c3ccccc3n3c(CCCC(=O)NCCCN(C)Cc4ccccc4)nnc3n2n1` gave an activity of -3.81%. For `Cn1ncc2c(N3CCN(S(N)(=O)=O)CC3)nc(C3CCCC3)nc21`, the activity was -39.7%. `COc1ccc(OC)c2c1cc1n2CC(C)(C(=O)NC2CCCCCC2)N(Cc2ccccn2)C1=O` (stereo not given) showed an activity of -20.5%. With `CCCC1c2cccn2CCN1C(=O)Nc1cc(Cl)ccc1C` (stereo not given) the activity was -4.96%. Compound `CCOC(=O)c1cccc(Nc2cc(C)nc3ccc(C)cc23)c1` has an activity of -21.8%. `COCCCNC(=O)c1cnc2n[nH]c(-c3ccccc3)c2n1` showed an activity of -64.3%. Compound `CN1CCC(N2C[C@@H]3C[C@H]2C(=O)N(CC2CC2)c2ccccc2O3)CC1` has an activity of -1.59%. Work on `Cc1noc(C)c1-c1cc2c(cc(C)n2CCN(C)C)c(Nc2ccncn2)n1` yielded an activity of -15.3%. With `COc1cccc(CN2CCCC3(CCN(c4cc(C)nc(N)n4)C3)C2)c1OC` (stereo not given) the activity was -4.87%.

The compounds below were run against Phenylethanolamine N-methyltransferase (Homo sapiens) (UniProt P11086) in the same assay as above. Conditions: MTase-Glo luminescence, SAH detection, recombinant enzyme; measured here: PNMT max response; stronger effect = lower value.
Chain of Phenylethanolamine N-methyltransferase (Homo sapiens) (P11086 whole entry, looked up): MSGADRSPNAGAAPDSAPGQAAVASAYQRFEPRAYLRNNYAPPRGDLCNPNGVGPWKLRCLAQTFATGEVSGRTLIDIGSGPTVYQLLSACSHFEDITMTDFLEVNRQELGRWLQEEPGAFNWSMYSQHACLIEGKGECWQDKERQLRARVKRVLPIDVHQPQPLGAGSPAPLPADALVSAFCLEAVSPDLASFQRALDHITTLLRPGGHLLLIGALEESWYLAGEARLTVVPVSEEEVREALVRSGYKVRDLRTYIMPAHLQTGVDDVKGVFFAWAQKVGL
`COc1ccc(N2C(=O)c3ccc(-c4ccco4)n3CC2(C)C(=O)NCc2ccccc2)cc1OC` (stereo not given) was tested, and the activity was -3.81%. In the case of `O=C(NCCc1ccccc1)c1ccc(CN2C(=O)CCn3nc(-c4ccccc4)cc32)cc1`, the activity is reported as -5.57%. In the case of `c1ccc(Cn2cc(CN3CCN(c4ccncc4)CC3)c(-c3cc4ccccc4o3)n2)cc1`, the activity is reported as 6.65%. `Cc1nc(NC(=O)C2CC(=O)N(c3n[nH]c4cc(Br)ccc34)C2)sc1C` (stereo not given) was tested, and the activity was 7.69%. Compound `Cc1ccc(NS(=O)(=O)c2ccc3[nH]c(=O)[nH]c3c2)cc1F` has an activity of -45.9%. `CN1CCN(C)c2cnc(-c3cnn(Cc4ccccc4)c3)cc2C1` showed an activity of 8.78%. Compound `CCCC1c2cccn2CCN1C(=O)NC1(CC(=O)OCC)CCCCC1` (stereo not given) has an activity of -9.82%. `O=C(c1ccc(C2CCCNC2)cc1)N1CCN(c2ccncc2)CC1` (stereo not given) gave an activity of 3.06%. `Cc1cnc(C2CCC2)n1C1CCN(C(=O)CCC2CCCC2)CC1` gave an activity of -7.48%. With `COc1ccc(OC)c(NC(=O)c2sc(=S)n3c2[nH]c(=O)c2ccc(Cl)cc23)c1` the activity was -84.9%. In the case of `Cc1noc2c(N3CCOCC3)cc(-c3cccs3)nc12`, the activity is reported as -11.9%. Compound `COc1cccc(-c2cccc(C(=O)N3C[C@H](CO)C[C@H](CN(C)C)C3)c2)c1` has an activity of 4.94%. `CCCC1c2cccn2CCN1C(=O)Nc1ccc(Br)cc1` (stereo not given) gave an activity of -12.2%. With `O=C(Nc1ccc2ncnc(N3CCCCC3)c2c1)c1cc(F)ccc1F` the activity was -80.3%. `CC(C)CCNC(=O)c1ccc2c(=O)[nH]c3c(C(=O)NC(C)C)sc(=S)n3c2c1` was tested, and the activity was -33.6%. For `COc1ccc2[nH]c(CNc3cc(C4CC(N)C4)nc(C)n3)cc2c1` (stereo not given), the activity was 3.97%. Work on `CCC1CCCCN1CCCNC(=O)Cn1ccc2cc(S(=O)(=O)N3CCCCC3)ccc21` (stereo not given) yielded an activity of -1.74%. Compound `Cc1ccc(NC(=O)N2CCc3c(c4ccccc4n3CC3CC3)C2)cc1` has an activity of 6.82%. Work on `O=C(CCCc1nnc2n3nc(-c4ccccc4)nc3c3ccccc3n12)NCCN1CCCC1` yielded an activity of 0%. `COc1ccc(-c2[nH]ncc2CN2CC[C@H]3CC[C@@H](C2)N3)cc1` was tested, and the activity was 7.25%. `O=C1COc2ccc(-c3cccc(O)c3)nc2CN1Cc1ccc(C(F)(F)F)cc1` showed an activity of -51.9%. `CCNc1nccc(N2CCC(CC(=O)N3CCN(c4ccccc4F)CC3)CC2)n1` gave an activity of 5.27%. Compound `COc1cccc(NC(=O)Cn2c(=O)oc3cc(S(=O)(=O)N4CCCC4)ccc32)c1` has an activity of -58.7%. `Cc1c(O)cc(O)c2c(=O)c(O)c(-c3ccc(O)c(O)c3)oc12` showed an activity of -17.7%. For `Cc1oc(C(=O)O)cc1COc1ccc2c(-c3ccccc3)cc(=O)oc2c1C`, the activity was -32.8%. `CC(C)Cn1c(=O)c2ccccc2n2c(=O)n(CC(=O)c3cccc(Cl)c3)nc12` was tested, and the activity was -8.68%. Compound `COc1ccc(-c2cc3nc4c(c(=O)n3[nH]2)CN(C(=O)CN(C)S(=O)(=O)c2cnc[nH]2)CC4)cc1` has an activity of -19.5%. In the case of `COc1cccc(N2C(=O)c3cc4occc4n3CC2(C)C(=O)NC2CCCCCC2)c1` (stereo not given), the activity is reported as -10.9%. `CN(CCc1nc2ccc(Cl)cc2[nH]1)c1cc(C2CC(O)C2)nc(N)n1` (stereo not given) showed an activity of 3.63%. With `COc1ccc(CCNC(=O)c2ccc3c(=O)nc4c(-c5ccccc5)n[nH]n4c3c2)cc1OC` the activity was -12.5%. Compound `CCCCN1C(=O)c2cc(C(=O)NCCc3ccccc3Cl)nn2CC1(C)C(=O)NC1CCCC1` (stereo not given) has an activity of -2.62%. `Cc1nc2c3ccccc3n3c(CCCC(=O)NCCCN(C)Cc4ccccc4)nnc3n2n1` gave an activity of -3.01%. With `Cn1ncc2c(N3CCN(S(N)(=O)=O)CC3)nc(C3CCCC3)nc21` the activity was -18%. In the case of `COc1ccc(OC)c2c1cc1n2CC(C)(C(=O)NC2CCCCCC2)N(Cc2ccccn2)C1=O` (stereo not given), the activity is reported as -2.24%. Work on `CCCC1c2cccn2CCN1C(=O)Nc1cc(Cl)ccc1C` (stereo not given) yielded an activity of -0.621%. For `CCOC(=O)c1cccc(Nc2cc(C)nc3ccc(C)cc23)c1`, the activity was -4.31%. Compound `COCCCNC(=O)c1cnc2n[nH]c(-c3ccccc3)c2n1` has an activity of -75.1%. `CN1CCC(N2C[C@@H]3C[C@H]2C(=O)N(CC2CC2)c2ccccc2O3)CC1` was tested, and the activity was 3.64%. `Cc1noc(C)c1-c1cc2c(cc(C)n2CCN(C)C)c(Nc2ccncn2)n1` showed an activity of -28.6%. With `COc1cccc(CN2CCCC3(CCN(c4cc(C)nc(N)n4)C3)C2)c1OC` (stereo not given) the activity was -3.6%.
